High-throughput results as filed in PubChem.
p53null 39C kill: qHTS Screen for Compounds that Selectively Target Cancer Cells with p53 Mutations: Cytotoxicity of p53 Null Cells at the Nonpermissive Temperature. AID 904, 2007. Potency, µM (top dose mostly 46.1 µM), for inactives: at the highest dose activity, negative = cell killing, actives largely listed as cytotoxic. 55,000 compounds, 0.97% hits. H1299 p53-null (neo) cells, 39C, ATPlite viability, 24 h;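 note: 0% = DMSO only and -100% = full killing by 100 µM tamoxifen; nearly all actives have a fitted effect of over 50% in size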
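ATP-luminescence viability readout (ATPlite, 20 min RT) after 24 hr compound treatment at 39C of H1299-neo or H1299-p53A138V cells; titration up to 46 uM; normalized to DMSO and 100 uM tamoxifen; Hill-fit AC50.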
p53null 32C kill: qHTS Screen for Compounds that Selectively Target Cancer Cells with p53 Mutations: Cytotoxicity of p53 Null Cells at the Permissive Temperature; 55,000 compounds, 0.62% hits; AID 903, 2007; Potency, µM (highest dose often 46.1 µM), for inactives: at the highest dose activity change, negative = cytotoxicity, usual class: cytotoxic; H1299-neo p53 null cells, ATP luminescence, 24 h, 32C;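 note: 0% = DMSO only and -100% = full killing by 100 µM tamoxifen; nearly all actives have a fitted effect of over 55% in size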
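AC50 values derive from Hill modelling of qHTS concentration-response data (up to 46 uM) in H1299-neo cells. Cells were treated 24 h at 32C following overnight attachment at 37C; viability was read as cellular ATP.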
FH mod: Identification of activators of human fumarate hydratase by quantitative high-throughput screening; Fumarate hydratase, mitochondrial (Homo sapiens), P07954; FH coupled MDH/diaphorase resazurin fluorescence, 15 min; Potency, µM (top dose mostly 79.9 µM), for inactives: top-dose activity change, negative = inhibition, usual class: inhibitors; 54,000 compounds, 0.22% hits; note: the screen sought activators but most active calls are inhibition curves; nearly all actives have a fitted effect of over 45% in size
Target sequence (P07954 whole entry, looked up): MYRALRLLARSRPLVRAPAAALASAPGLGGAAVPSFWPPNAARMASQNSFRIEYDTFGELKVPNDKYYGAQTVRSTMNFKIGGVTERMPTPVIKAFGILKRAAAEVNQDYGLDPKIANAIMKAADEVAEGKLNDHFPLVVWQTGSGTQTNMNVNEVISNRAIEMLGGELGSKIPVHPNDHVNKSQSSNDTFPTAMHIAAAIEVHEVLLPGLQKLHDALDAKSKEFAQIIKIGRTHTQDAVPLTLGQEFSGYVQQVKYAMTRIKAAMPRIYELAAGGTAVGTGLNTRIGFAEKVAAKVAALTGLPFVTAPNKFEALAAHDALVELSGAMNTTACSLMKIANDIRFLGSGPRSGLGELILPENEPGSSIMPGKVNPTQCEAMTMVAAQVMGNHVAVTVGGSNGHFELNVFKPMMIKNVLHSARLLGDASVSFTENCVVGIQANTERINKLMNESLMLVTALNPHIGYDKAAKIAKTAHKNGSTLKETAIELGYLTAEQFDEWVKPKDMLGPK
The depositor's hits bear a star; ? = inconclusive; . = no result shown; ! = not confirmed by another sample; [ ] = remark or other dose. Hits are enriched below; roughly 1.2% of the tested compounds scored in any of these assays. Calls come from the whole dose curve; as a rule, active = well fitted curve in the direction sought with a large enough effect; inconclusive = small, poorly fitted or top-dose-only effect, or another doubt; inactive = no such curve, though single readings can be large; an effect the other way counts as inactive or inconclusive. Unless noted, % is set by controls: 0 for no effect and ±100 for the full control effect; potency is the fitted concentration of half-maximal effect.

SMILES	p53null 39C kill	p53null 32C kill	FH mod
Clc1cccc(-n2ncc3c(N4CCCCC4)ncnc32)c1	13µM*	3.2µM*	-27%
COc1cc2c(cc1OC(C)C)[C@H](c1ccc(Cl)cc1)N(c1ccc(N(C)CC3CCC(N4CCN(C)C(=O)C4)CC3)cc1)C(=O)C2 (stereo partly specified)	.	.	-11%
NS(=O)(=O)c1ccc(NC2=CC(=O)c3ccccc3C2=O)cc1	.	.	-13%[53.3 µM]
COC(=O)c1c(SCC(=O)Nc2cccc(Cl)c2C)[nH]c2ccccc2c1=O	10µM*	-15%	-22%
CCCN1C(C(=O)c2ccccc2)=C(OC(=O)COc2ccccc2)c2ccccc2S1(=O)=O	?	-21%	?
Cc1cccc(C)c1OCCCn1c(CCNC(=O)C2CCCCC2)nc2ccccc21	16µM*	-4%	?
Oc1ccc2ccccc2c1/C=N/n1cnnc1	-10%	9%	.
C[C@H]1[C@H](C)CC[C@]2(C(=O)O[C@@H]3O[C@H](CO)[C@@H](O)[C@H](O)[C@H]3O)CC[C@]3(C(=O)O)C(=CCC4[C@@]5(C)CC[C@H](O[C@@H]6O[C@H](CO)[C@@H](O)[C@H](O)[C@H]6O)C(C)(C)C5CC[C@]43C)[C@H]12 (stereo partly specified)	.	.	-1%[20.6 µM]
CC(C)(C)c1ccc(C(=O)Nc2onc3c2CCCC3)cc1	?	16µM*	?
C/C1=C\[C@@H](C)C[C@@H](C)[C@@H](Cc2cnco2)OC(=O)/C(C)=C/[C@@H](C)C[C@@H](C)[C@@H](Cc2cnco2)OC1=O	.	.	-3%[53.3 µM]
OC/C=C/C=C/[C@H]1Cc2cc(O)cc(O)c2O1	.	.	-5%
COc1ccccc1C(=O)Nc1ccc(NC(=O)c2cccs2)cc1	?	-12%	?
N#Cc1cc([N+](=O)[O-])c2sc(C(N)=O)[n+]([O-])c2c1	.	.	20µM*!
O=S(=O)(Nc1cccc(Cl)c1)c1ccc2[nH]c3c(c2c1)CCCCCC3	?	10µM*	?
O=S(=O)(c1cccc(C(F)(F)F)c1)n1c(/C=C/c2ccccc2)nc2ccccc21	?	16µM*	-29%
Nc1ncnc2c1nc(Cl)n2C1O[C@H](CO)[C@@H](O)[C@H]1O (stereo partly specified)	.	.	10%
COc1ccccc1N1CCN(C(CNC(=O)C(=O)NCc2ccc(F)cc2)c2cccnc2)CC1 (stereo unspecified)	?	?	0%
Cc1cccc(OCCCn2c(CCNC(=O)C(C)(C)C)nc3ccccc32)c1	-12%	4%	-4%
CC1=C2CC3OC3(C)CCC3OC3(C)CC2OC1=O (stereo unspecified)	.	.	9%
CC(C)Oc1ccc(-c2cnc3c(-c4ccnc5ccccc45)cnn3c2)cc1	.	.	0%
CCn1c(=N)n(CC(O)COc2ccccc2)c2ccccc21 (stereo unspecified)	15%	-8%	2%
O=S(=O)(Nc1ccc(O)c(Sc2nc3ccccc3s2)c1)c1cc(Cl)ccc1Cl	16%	25%	16µM*
COC(=O)c1ccc(-c2nc3cc(N)ccc3o2)cc1	-14%	?	.
CC(C)C[C@H](NC(=O)c1cc2ccccc2s1)C(=O)N1CCN(C(=O)[C@H](CO)NS(=O)(=O)c2ccc(Cl)cc2Cl)CC1	.	.	-7%[53.3 µM]
COC(=O)N/N=C/c1c(C)nn(-c2cccc(Cl)c2)c1Cl	.	6%	.
SMILES	p53null 39C kill	p53null 32C kill	FH mod
CCOc1ccc(C(=O)Nc2cc(-c3ccccc3)no2)cc1	-3%	-8%	-2%
CCOC(=O)C1=C(C)NC(C)=C(C(=O)OC)C1c1cccc([N+](=O)[O-])c1 (stereo unspecified)	.	.	-28%[53.3 µM]
CC(O)CO[C@@H]1O[C@H](CO)[C@@H](O)[C@H](O)[C@H]1O (stereo partly specified)	.	.	-4%
COc1ccc([C@H](Cc2ccncc2)c2ccccc2)cc1OC1CCCC1	.	.	-3%
COc1ccc(CSc2nc3ccncc3n2Cc2nc(-c3ccc(OC)c(OC)c3)oc2C)cc1	?	13µM*	-31%
Fc1ccc(-n2ncc3c(N4CCCCCC4)ncnc32)cc1	14µM*	?	-6%
NNc1nncc2ccccc12	.	.	0%[53.3 µM]
COc1cc(/C=C/CO[C@@H]2O[C@H](CO)[C@@H](O)[C@H](O)[C@H]2O)cc(OC)c1O[C@@H]1O[C@H](CO)[C@@H](O)[C@H](O)[C@H]1O	.	.	-2%[53.3 µM]
COc1ccc(OC(=O)c2cc(-c3ccc4c(c3)OCCO4)on2)cc1	?	13µM*	-8%
